The source of these data is PubChem BioAssay AID1159506 (National Center for Advancing Translational Sciences (NCATS), 2015).

Whole data set: some 59,000 sequences, median the read-out near -0.00055, cut for the lowest 2% near -2. Many of the other results were omitted from the sample, so the lowest values are more common in it than they were.

The nature of the assay: Identification of proteins required for the processing of the EWS-FLI1 nascent transcript.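 Note: robust z of luciferase light less the median z of siRNAs with the same seed.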 The settings on record: TC32 Ewing sarcoma NR0B1-luc vs CMV-luc (EWS-FLI1 target promoter against control promoter), 48 h; screened at 20 nM (by protocol). The procedure, abridged: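 Parallel TC32-NR0B1-luc and TC32-CMV-luc reverse transfections with 20 nM siRNA in RPMI-1640/10% FBS, luciferase measured 48 h later. Seed-adjusted z-scores from normalized, z-score-MAD transformed data; AllStars negative and siGL4 controls on each plate.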
On to UUUCAAUCUUGUCUGAGGC against COX11, for which the seed-corrected z-score was -0.764.

UAAAGUACUGUCGUCAAUG against STOX2 registered a seed-corrected z-score of -2.26.

Sequence AACCAUACUACAGUCAAUC against TIMM17A yielded a seed-corrected z-score of 0.0529.

As to UAUUGGAUCCGGUGCAACC against SYPL2, the seed-corrected z-score was -0.246.

UUGGGUAUUGUUCUUGACU against SNRPD2 showed a seed-corrected z-score of -2.58.

For UUGUCUUCCUCCAUUGUCG against TSGA10IP, the seed-corrected z-score came to -0.628.

On to AUUCUUAAUCUUUACAUCC against BRDTP1, for which the seed-corrected z-score is 0.809.

UGCAUAGACAGAUUAAGCC against SEC22A returned a seed-corrected z-score of -0.0597.

In turn, UAAAUCUGCUUAUCUCUUC against TFAM registered a seed-corrected z-score of -0.445.

As to UUGAGUAUUCCGCUCGGGC against EDAR, the seed-corrected z-score was determined as -0.0352.

On to UAAUCUUUUCAUGCAACUC against SNCA-AS1, for which the seed-corrected z-score was -2.06.

UGUAUACAAAGAGACAAUC against TAS2R5 displayed a seed-corrected z-score of 0.728.

On to UCGGUGUUCACGUAGCCCU against SYNGR3, for which the seed-corrected z-score amounted to -0.68.

In turn, UCAGCAUAUAGCAGGAUCC against NPR2 came in with a seed-corrected z-score of -0.565.

In the case of UCGGGUGUUUUGGUCUUGC against LMOD1, the seed-corrected z-score was -2.52.

The sequence UAGAUGUCUGGAGCCCAUC against LYPD6 displayed a seed-corrected z-score of -0.74.

UUCCUUACCAUCAGGCAAG against DAP3 had a seed-corrected z-score of 0.589.

As to GUUACAUACCUUUUUCUCU against GTF2H2B, the seed-corrected z-score is 0.209.

Sequence UCACUGUCAAUCAUGCGCU against CACNG1 returned a seed-corrected z-score of -1.04.

Sequence AUAGACAACUUUGAGGUCC against AP1S1 returned a seed-corrected z-score of -0.000301.

Sequence UAGGGUUGGACUUUUUGUC against CYB5R3 came in with a seed-corrected z-score of 0.597.

Take UAAAUAGCAGCAUCUACUC against PPM1E: the seed-corrected z-score worked out at 0.41.

As to AUAGUAACGAUCAACUCCA against NDUFA1, the seed-corrected z-score stood at 0.512.

Consider UUUCAGAUCAUACUCGCCG against VPS33B, for which the seed-corrected z-score stood at 0.89.

For AACUUGAGGAGGGUAAGUG against SERPINF2, the seed-corrected z-score was -2.44.

UGUUCUAUGAGGCAAGAUG against ZGRF1: the seed-corrected z-score stood at 0.286.

For the sequence AAAUCUUGAUCUGUGACUC against EN2, the seed-corrected z-score was 0.225.

UUUUUCUUCACAGGUGUUU against HIST1H1D displayed a seed-corrected z-score of -0.582.

Regarding UCCCUGAAUAGUGUGACAG against CCDC103, the seed-corrected z-score came to 0.246.

The sequence UUGGGAUUAACACUUGUGA against LINC00851 registered a seed-corrected z-score of -2.42.

On to UCUCUCAUCAAUAUGCUCU against MTHFD2, for which the seed-corrected z-score was 0.352.

UCAGUUUACCUGAGAAGCC against C22orf39 registered a seed-corrected z-score of -0.529.

For UUGUAGUUCAGCUGGUUGU against SPATA2, the seed-corrected z-score is -2.04.

On to GAAUGUAGCAAAUGAGUCG against MT1H, for which the seed-corrected z-score was determined as 0.588.

Sequence AAGACUUCCAUCUAAGAUC against SLC39A11 came in with a seed-corrected z-score of -1.62.

Sequence UAGAUGCUCAGGGAUCACC against AS3MT came in with a seed-corrected z-score of 1.06.

The sequence UUUCGCAGUUGUAAGACCG against CROCCP3 yielded a seed-corrected z-score of 0.0641.

UUUGGCAAGACUUAACUUG against SCGB1D2: the seed-corrected z-score is 0.678.

For ACAGUUAUUCUGUCCAUCG against LDLRAD3, the seed-corrected z-score was -6.33.

In turn, AAUAUUGUAAGAAGAAGGG against NT5C3B came in with a seed-corrected z-score of 0.882.

AUAGUUACAGAGGCAAGAG against MESTP3: the seed-corrected z-score was 1.98.

AGUGGGAUAAGGGCUCUGA against TMEM132A: the seed-corrected z-score is -5.72.

As to UGUCUAAUAAACAAGUUAC against DNA2, the seed-corrected z-score turned out to be -0.418.

On to UCAGUGUUGGACUCCAUGC against NR2E3, for which the seed-corrected z-score is 0.652.

UAGGCGAUGAAGAGCGUGC against MC1R: the seed-corrected z-score came out at 0.184.

AUGCUUAUAAUGACCACCA against SLC51B yielded a seed-corrected z-score of -2.22.

Consider UUUCUUAUCACCAUCAAAC against PGD, for which the seed-corrected z-score was 0.244.

Sequence UUCUUUAGACUGUCCAGCG against KLHL6 came in with a seed-corrected z-score of -2.04.

For AAAAUUUCAUCCAUCAAUC against NUS1, the seed-corrected z-score was 0.0341.

The sequence UUGGUGGUCAUUAAGGUUG against PQLC3 came in with a seed-corrected z-score of -0.378.

With UUGGGUGUCAGGAUCUCGU against MYH14, the seed-corrected z-score was -2.4.

As for UUUGUAGCAGGUACAGGCC against EPPK1, the seed-corrected z-score was -0.0968.

Turning to UCGGUAGUAGUAAUCGUGC against PNPLA1, the seed-corrected z-score was 0.335.

Consider UACUGUUCCACUAGCUUCG against SF3A1, for which the seed-corrected z-score was -1.91.

Sequence AAAGAGGUACUCACAGGGC against LGR6 came in with a seed-corrected z-score of -0.878.

For the sequence AUCCCGACAAUCACCUUCC against DPAGT1, the seed-corrected z-score was -0.101.

The sequence AAACUCAUCACUCCAGUAC against PARP12 showed a seed-corrected z-score of 0.00618.

Turning to ACUGUUAUUCUUACGCUGG against CUL3, the seed-corrected z-score is -0.643.

Take UUAUCUGUGACAUAAGUUG against ALG13: the seed-corrected z-score was -2.26.

Regarding UUUUGGACCGCUGCACCUG against CBY3, the seed-corrected z-score was 0.744.

UGUUUUUGAAGUUAGAUCU against LOC728999 had a seed-corrected z-score of 1.08.

For UAUGCGCUUUGAGACUAGC against ZNF236, the seed-corrected z-score is -0.344.

For AUAGCGAUUAUUCUCACAG against PDHA1, the seed-corrected z-score was determined as 0.0331.

Sequence AUCCGGUACACCAUGUGGU against CYTH2 displayed a seed-corrected z-score of -0.326.

In turn, UGCUCUUUUGCUUACGUGG against GAB1 had a seed-corrected z-score of -1.74.

As for UUCCGAAUGGAAACUCUGG against BCL7C, the seed-corrected z-score worked out at 0.615.

AAAGUUGCGGAAGCUGAUG against LRP3: the seed-corrected z-score was -2.42.

Regarding UACAAAAACGAUGGCAUCC against CCL17, the seed-corrected z-score came to -0.409.

AUCGGUAAGAUCCUAAUGG against VPS13A: the seed-corrected z-score is 0.281.

On to AUUCUCGUCAGUGAGCUCC against POLR2C, for which the seed-corrected z-score came to -0.262.

The sequence UUUCUUAGGGAACCAGUUG against TAGLN2 came in with a seed-corrected z-score of -0.282.

In turn, UCUUAGUUUCCAACGAUCC against SZT2 registered a seed-corrected z-score of -0.791.

AUCCUCACCAUGGACAACG against CELA3A came in with a seed-corrected z-score of -0.518.

In turn, ACACUCAAAAUUACCAGCU against LEMD2 gave a seed-corrected z-score of -1.09.

AACAUAGCUAAAAUGAUCC against CLMN: the seed-corrected z-score is -2.28.

As for UCACUAGCAAGGUUCUCCC against LARP4B, the seed-corrected z-score is 0.24.

The sequence UAGAAUUUCUCGUACAACC against RALGPS1 showed a seed-corrected z-score of 0.75.

Turning to UUUUUAACAGAGGUCUCCA against RAB42P1, the seed-corrected z-score is -0.18.

Consider UGAAGGUUCAGAGUGCAAC against ISG20L2, for which the seed-corrected z-score is -0.949.

On to UUCUGGAUUAGAAAGGUUC against NKRF, for which the seed-corrected z-score was 0.43.

Regarding UUGGUGUUGGGCAACUUGU against HOXB4, the seed-corrected z-score was determined as 0.286.

In the case of UGCGUUUUCAGCUGGUUAC against MYNN, the seed-corrected z-score was -3.83.

Turning to UAGGUGAUAUCUCUCCGCC against TGM4, the seed-corrected z-score was -0.284.

For AAAACAUACAUUGACUUGC against LINC01098, the seed-corrected z-score turned out to be -0.153.

AUCUGUCUGAGUGCAAAUC against HIPK1 came in with a seed-corrected z-score of -0.0595.
